Sampled rows, rich in hits. Any-hit rate of the full collection: about 12%.
Pf growth 96h: P. falciparum growth inhibition at 96 hour, primary screen for plastid delayed-death inhibitors. P. falciparum luciferase reporter growth, 96 h. Potency, µM (top dose mostly 28.7 µM), inactives show at the top dose activity change, negative = inhibition, usual class: inhibitors. hit rate 6.9% among 320,000; further: on the % scale 0 is the no-effect control and ±100 the full control effect
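Luminescence readout: decreased luciferase signal marks inhibited growth of reporter-expressing P. falciparum in infected red cells (2% hematocrit, 0.05% parasitemia final), exposed to compound two generations (96 h, 37 C, 5% CO2).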
Sm TGR block: S. mansoni TGR enzyme inhibition | purified TGR, DTNB reduction, TNB absorbance 405 nm | Potency, µM (doses to about 114 µM), inactives show at the highest dose activity change, negative = inhibition, usual class: inhibitors | Q962Y6 | AID 485364 | hit rate 3% among 360,000; further: on the % scale 0 is the no-effect control and ±100 the full control effect; nearly all actives have a fitted effect of over 60% in size
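Kinetic colorimetric format: TGR-catalysed, NADPH-driven DTNB reduction monitored via TNB absorbance. Enzyme dispensed at 20 nM; compound exposure 15 min at room temperature before reaction start.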
SARS PLP yeast: SARS-CoV PLP inhibition in yeast; Potency, µM (top dose mostly 32.9 µM), for the others: top-dose activity, positive = growth rescue, actives largely listed as activators; AID 485353; S. cerevisiae expressing SARS-CoV PLpro, growth rescue; hit rate 0.19% among 330,000; calls by dose curve; further: 0% is about no effect; nearly all actives have a fitted effect of over 55% in size
Pf growth 48h: inhibits P. falciparum growth in the first generation, 48 h. P. falciparum luciferase growth in erythrocytes, 48 h. Potency, µM (highest dose often 28.7 µM), for the others: at the highest dose activity change, negative = inhibition, most hits filed as inhibitors. hit rate 5.9% among 310,000; further: on the % scale 0 is the no-effect control and ±100 the full control effect
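Cell-based growth assay: transgenic P. falciparum expressing firefly luciferase, cultured in red cells within RPMI 1640 containing 0.5% w/v Albumax, 24 mM bicarbonate and gentamycin. A drop in luciferase activity indicates inhibition.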
* = called active by the depositor; [ ] = another dose, or the depositor's remark. Unless noted, the call rests on the fitted dose curve; in most records, active means well fitted curve in the direction sought with a large enough effect; inconclusive means small, poorly fitted or top-dose-only effect, or another doubt; inactive means no such curve, though single readings can be large; an effect the other way counts as inactive or inconclusive. Potency means the concentration at half of the fitted maximal effect.

How did CCOc1ccc(NC(=O)c2cc(S(=O)(=O)N3CCC(C)CC3)cn2C)cc1 do in these assays?
Sm TGR block: 18%

How did Cc1cccc(NC(=O)C2CCCN2S(=O)(=O)c2ccc3c(c2)n(C)c(=O)c(=O)n3C)c1 (stereo unspecified) do in these assays?
Pf growth 96h: 8.3µM*; Sm TGR block: 3%; SARS PLP yeast: -2%; Pf growth 48h: 2%

Results for O=C(Nc1nc(-c2ccccc2)cs1)c1ccccc1F ?
Pf growth 96h: 13µM*; Sm TGR block: 4%; SARS PLP yeast: -9%; Pf growth 48h: 52%

Results for Cc1ccc2c(c1)N(Cc1cccc(F)c1)C(=O)C(C)O2 (stereo unspecified) ?
Pf growth 96h: 132%; Sm TGR block: 4%; SARS PLP yeast: -10%; Pf growth 48h: -11%

What do the screens show for `O=C(NC(=S)NCc1ccccc1)c1cccnc1`?
Pf growth 96h: inconclusive; Sm TGR block: -7%; SARS PLP yeast: 23%; Pf growth 48h: 21%

What do the screens show for `CN1CCc2c(sc3nc(SCC(=O)N4CCCCC4)n(-c4ccccc4)c(=O)c23)C1`?
Pf growth 96h: 3.3µM*; Sm TGR block: -22%; SARS PLP yeast: -1%; Pf growth 48h: 12µM*

What do the screens show for `COn1c2c(c3c4nonc4ccc31)CCCC2`?
Pf growth 96h: inconclusive; Sm TGR block: 28µM*; SARS PLP yeast: -11%

What do the screens show for `COc1ccc2c(c1)C(=O)CCC2c1ccccc1` (stereo unspecified)?
Pf growth 96h: 5.2µM*; Sm TGR block: 7%; SARS PLP yeast: -5%; Pf growth 48h: -9%

Results for O=C(CN1C(=O)NC2(CCCCC2)C1=O)N1CCN(S(=O)(=O)c2ccc(F)c(F)c2F)CC1 ?
Pf growth 96h: 1%; Sm TGR block: -13%; SARS PLP yeast: -1%; Pf growth 48h: 9%

Results for Cc1cc(C(=O)OCC(=O)N2CCN(C(=O)c3ccco3)CC2)c(C)n1-c1ccc(F)cc1 ?
Pf growth 96h: 21%; Sm TGR block: -4%; SARS PLP yeast: 4%; Pf growth 48h: 12µM*

Results for O=[N+]([O-])c1ccc(N2CCCCCC2)c([N+](=O)[O-])c1 ?
Pf growth 96h: 7%; Sm TGR block: -9%; SARS PLP yeast: -13%; Pf growth 48h: 7%

What do the screens show for `O=C(NCCCc1ccc(F)cc1)C1CCC(=O)N(CC2CCCCC2)C1` (stereo unspecified)?
Pf growth 96h: 22%; Sm TGR block: 0%; SARS PLP yeast: 5%; Pf growth 48h: -7%

Results for COc1ccc(NC(=O)Cc2c(C)n(C(=O)c3ccc(Cl)cc3)c3ccc(OC)cc23)cc1 ?
Pf growth 96h: 3.3µM*; Sm TGR block: -15%; SARS PLP yeast: -17%; Pf growth 48h: inconclusive

Results for O=C1CC(=O)N(c2ccccc2)N1c1ccccc1 ?
Pf growth 96h: 46%; Sm TGR block: -22%; SARS PLP yeast: inconclusive; Pf growth 48h: 4%

Results for O=C(Cc1ccc(Cl)cc1)Nc1ccc(CN2CCCCC2)cc1 ?
Pf growth 96h: 12µM*; Sm TGR block: 4%; SARS PLP yeast: 1%; Pf growth 48h: inconclusive

Results for Cc1ccc(C(=O)N2CCCC(c3nc4c(nnn4Cc4ccccc4)c(=O)[nH]3)C2)cc1 (stereo unspecified) ?
Sm TGR block: 3%; SARS PLP yeast: 3%; Pf growth 48h: 10µM*

Results for COc1ccc(NC(=O)CSc2nnc(C)s2)cc1S(=O)(=O)N1CCOCC1 ?
Pf growth 96h: 10µM*; Sm TGR block: -2%; SARS PLP yeast: -7%; Pf growth 48h: -18%

What do the screens show for `Cc1cc(Oc2ccccc2)nc(SCC(=O)Nc2ccc(Cl)c(Cl)c2)n1`?
Pf growth 96h: 13µM*; Sm TGR block: 13%; SARS PLP yeast: -24%

What do the screens show for `O=C(O)c1cc(-c2ccc(/C=C3\NC(=O)N(c4ccc(Cl)cc4)C3=O)o2)ccc1Cl`?
Pf growth 96h: -19%; Sm TGR block: inconclusive; SARS PLP yeast: 0%; Pf growth 48h: 0%

What do the screens show for `CC(C)(C)OC(=O)N1CC=C2C(C#N)=C(N)C(C#N)(C#N)[C@H](c3cccnc3)[C@H]2C1`?
Sm TGR block: 35µM*; SARS PLP yeast: 0%; Pf growth 48h: -20%

What do the screens show for `Cc1nnc(SCC2=C(C(=O)O)N3C(=O)C(NC(=O)Cn4nc(C(F)F)cc4C)C3SC2)s1` (stereo unspecified)?
Pf growth 96h: inconclusive; Sm TGR block: 40µM*; SARS PLP yeast: 1%; Pf growth 48h: inconclusive

How did Cc1c(C)n(CC(O)CNc2ccccc2)c2ccccc12 (stereo unspecified) do in these assays?
Pf growth 96h: inconclusive; Sm TGR block: 1%[57.1 µM]; SARS PLP yeast: -4%; Pf growth 48h: inconclusive

How did Cc1cc(C(F)(F)F)c(C#N)c(SCC(=O)NC(C)(C)C)n1 do in these assays?
Pf growth 96h: inconclusive; Sm TGR block: -3%; SARS PLP yeast: 6%; Pf growth 48h: -14%

Results for N#Cc1ccc(C23CC4(C2)[C@H](CN(Cc2ccc(C(F)(F)F)cc2)[C@@H]4c2ccccc2)C3c2ccccc2)cc1 (stereo partly specified) ?
Pf growth 96h: inconclusive; Sm TGR block: inconclusive; SARS PLP yeast: 0%; Pf growth 48h: inconclusive

How did Cc1ccc(-c2noc(CSc3nnc(-c4ccncc4)n3-c3ccc(C)cc3)n2)cc1 do in these assays?
Pf growth 96h: 12µM*; Sm TGR block: 0%; SARS PLP yeast: -5%; Pf growth 48h: inconclusive

What do the screens show for `Cc1c(-c2ccc(Cl)cc2)c(=O)oc2c(CN3CCOCC3)c(O)ccc12`?
Sm TGR block: 2%

Results for O=C(Nc1cccc(Br)c1)N1CCC(CN2CCCCCC2)CC1 ?
Sm TGR block: -32%

How did O=C1c2ccc3c4c(ccc(c24)C(=O)N1CCCCO)C(=O)N(CCCCO)C3=O do in these assays?
Pf growth 96h: -4%; Sm TGR block: -11%; SARS PLP yeast: 8%; Pf growth 48h: 0.74µM*

How did Cc1cc(N2CCCCC2)nc2ccc(NC(=O)/C=C/c3ccc(OCCC(C)C)cc3)cc12 do in these assays?
Sm TGR block: 0%

How did O=C(Nc1cccc(F)c1)c1ccc2c(c1)N(Cc1ccccc1)C(=O)c1ccccc1S2(=O)=O do in these assays?
Sm TGR block: 1%

How did Cc1ccc(NC(=O)CSc2nnc(-c3cnccn3)n2Cc2ccco2)cc1 do in these assays?
Sm TGR block: 45µM*; SARS PLP yeast: -1%; Pf growth 48h: 9%

What do the screens show for `Nc1ccc2nc(CCCCCCCCc3nc4ccc(N)cc4[nH]3)[nH]c2c1`?
Pf growth 96h: 6%; Sm TGR block: -2%; SARS PLP yeast: 2%; Pf growth 48h: 7.4µM*

What do the screens show for `Cc1c(N=C2C=CC(=O)c3ccccc32)c(=O)n(-c2ccccc2)n1C`?
Pf growth 96h: 15µM*; Sm TGR block: 13µM*; SARS PLP yeast: -5%; Pf growth 48h: inconclusive

Results for N#CC1=C(N)C2=CCCC[C@H]2[C@H](c2ccc(Br)cc2)C1(C#N)C#N ?
Pf growth 96h: inconclusive; Sm TGR block: 32µM*; SARS PLP yeast: -4%; Pf growth 48h: inconclusive

What do the screens show for `CCOC(=O)c1c(NC(=O)COC(=O)c2ccc(O)cc2)sc(C(=O)N(C)C)c1C`?
Pf growth 96h: inconclusive; Sm TGR block: 4%; SARS PLP yeast: -1%; Pf growth 48h: 12µM*

How did CCOc1ccc(N(CC(=O)N2CCN(c3ccccc3OC)CC2)S(=O)(=O)c2ccc(F)cc2)cc1 do in these assays?
Pf growth 96h: 0.93µM*; Sm TGR block: 9%; SARS PLP yeast: 1%; Pf growth 48h: inconclusive

Screens: PubChem BioAssay, National Center for Advancing Translational Sciences (NCATS)
